Measured values taken from the supplement of paper PMC10849652.
Of roughly 7,900 targets only a part is listed; those with a hit were picked by preference. About 0.6% of all pairs of compound and target were hits.

Experiments:
Assay in all cases: log2 fold change, soluble protein after heating vs DMSO (PISA); higher = thermal stabilisation; K562 cells, 10 uM, 30 min; active = over 0.2 and 3.5 SD of the protein, either way, in both replicates (recomputed)
saracatinib = compound: CN1CCN(CCOc2cc(OC3CCOCC3)c3c(Nc4c(Cl)ccc5c4OCO5)ncnc3c2)CC1 [saracatinib]
Outline: (§1)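 K562 cells at 2×10^6 cells/mL were treated with 10 μM compound for 30 min. Aliquots were heated for 3 min across 48°C-58°C, pooled, and extracted in PBS with 0.5% NP-40 at 4°C; soluble protein was the supernatant after 21,000xg for 90 min. Soluble protein was quantified by TMTpro 16plex LC-MS/MS with channel sums equalised, and reported as log2 fold change in thermal stability against DMSO controls, with values from duplicates.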

sotrastaurin = compound: CN1CCN(c2nc(C3=C(c4c[nH]c5ccccc45)C(=O)NC3=O)c3ccccc3n2)CC1 [sotrastaurin]
Outline: as §1

alvocidib = compound: CN1CC[C@H](c2c(O)cc(O)c3c(=O)cc(-c4ccccc4Cl)oc23)[C@H](O)C1 [alvocidib]
Outline: as §1

Tubastatin A = compound: CN1CCc2c(c3ccccc3n2Cc2ccc(C(=O)NO)cc2)C1 [Tubastatin A]
Outline: as §1

[1] = compound: CNC(=O)C1=CC=CC=C1NC2=NC(=NC=C2Cl)NC3=C(C=C(C=C3)N4CCOCC4)OC
Outline: as §1

defactinib = compound: CNC(=O)c1ccc(Nc2ncc(C(F)(F)F)c(NCc3nccnc3N(C)S(C)(=O)=O)n2)cc1 [defactinib]
Outline: as §1

rucaparib = compound: CNCc1ccc(-c2[nH]c3cc(F)cc4c3c2CCNC4=O)cc1 [rucaparib]
Outline: as §1

[2] = compound: CNc1nc(-c2ccc3c(N)n[nH]c3c2)cc(N2C[C@@H](C(=O)NC3CCCCC3)CC[C@H]2C)n1
Outline: as §1

encorafenib = compound: COC(=O)N[C@@H](C)CNc1nccc(-c2cn(C(C)C)nc2-c2cc(Cl)cc(NS(C)(=O)=O)c2F)n1 [encorafenib]
Outline: as §1

[3] = compound: COC(=O)[C@H](CCSC)NC(=O)C1=C(C=C(C=C1)NC[C@H](CS)N)C2=CC=CC=C2
Outline: as §1

[4] = compound: COC1=CC=C(C=C1)CN2C=CC3=C2C=C(C=C3)C(=O)NO
Outline: as §1

filanesib = compound: CON(C)C(=O)N1N=C(c2cc(F)ccc2F)S[C@@]1(CCCN)c1ccccc1 [filanesib]
Outline: as §1

zotarolimus = compound: CO[C@H]1C[C@@H]2CC[C@@H](C)[C@@](O)(O2)C(=O)C(=O)N2CCCC[C@H]2C(=O)O[C@H]([C@H](C)C[C@@H]2CC[C@H](n3cnnn3)[C@H](OC)C2)CC(=O)[C@H](C)/C=C(\C)[C@@H](O)[C@@H](OC)C(=O)[C@H](C)C[C@H](C)/C=C/C=C/C=C/1C [zotarolimus]
Outline: as §1

idasanutlin = compound: COc1cc(C(=O)O)ccc1NC(=O)[C@@H]1N[C@@H](CC(C)(C)C)[C@](C#N)(c2ccc(Cl)cc2F)[C@H]1c1cccc(Cl)c1F [idasanutlin]
Outline: as §1

alisertib = compound: COc1cc(Nc2ncc3c(n2)-c2ccc(Cl)cc2C(c2c(F)cccc2OC)=NC3)ccc1C(=O)O [alisertib]
Outline: as §1

[5] = compound: COc1cc2nc(-c3cc(F)ccc3O)nc(N[C@@H]3CNC[C@H]3C(C)(C)O)c2cc1OC
Outline: as §1

gefitinib = compound: COc1cc2ncnc(Nc3ccc(F)c(Cl)c3)c2cc1OCCCN1CCOCC1 [gefitinib]
Outline: as §1

[6] = compound: COc1cccc2cc(-c3nc([C@H]4CC[C@H](C(=O)O)CC4)n4ncnc(N)c34)[nH]c12
Outline: as §1

lapatinib = compound: CS(=O)(=O)CCNCc1ccc(-c2ccc3ncnc(Nc4ccc(OCc5cccc(F)c5)c(Cl)c4)c3c2)o1 [lapatinib]
Outline: as §1

pictilisib = compound: CS(=O)(=O)N1CCN(Cc2cc3nc(-c4cccc5[nH]ncc45)nc(N4CCOCC4)c3s2)CC1 [pictilisib]
Outline: as §1

Measured: log2 fold change

SUPT16H (UniProt Q9Y5B9)
UniProt Q9Y5B9, sequence (Q9Y5B9 whole entry, looked up): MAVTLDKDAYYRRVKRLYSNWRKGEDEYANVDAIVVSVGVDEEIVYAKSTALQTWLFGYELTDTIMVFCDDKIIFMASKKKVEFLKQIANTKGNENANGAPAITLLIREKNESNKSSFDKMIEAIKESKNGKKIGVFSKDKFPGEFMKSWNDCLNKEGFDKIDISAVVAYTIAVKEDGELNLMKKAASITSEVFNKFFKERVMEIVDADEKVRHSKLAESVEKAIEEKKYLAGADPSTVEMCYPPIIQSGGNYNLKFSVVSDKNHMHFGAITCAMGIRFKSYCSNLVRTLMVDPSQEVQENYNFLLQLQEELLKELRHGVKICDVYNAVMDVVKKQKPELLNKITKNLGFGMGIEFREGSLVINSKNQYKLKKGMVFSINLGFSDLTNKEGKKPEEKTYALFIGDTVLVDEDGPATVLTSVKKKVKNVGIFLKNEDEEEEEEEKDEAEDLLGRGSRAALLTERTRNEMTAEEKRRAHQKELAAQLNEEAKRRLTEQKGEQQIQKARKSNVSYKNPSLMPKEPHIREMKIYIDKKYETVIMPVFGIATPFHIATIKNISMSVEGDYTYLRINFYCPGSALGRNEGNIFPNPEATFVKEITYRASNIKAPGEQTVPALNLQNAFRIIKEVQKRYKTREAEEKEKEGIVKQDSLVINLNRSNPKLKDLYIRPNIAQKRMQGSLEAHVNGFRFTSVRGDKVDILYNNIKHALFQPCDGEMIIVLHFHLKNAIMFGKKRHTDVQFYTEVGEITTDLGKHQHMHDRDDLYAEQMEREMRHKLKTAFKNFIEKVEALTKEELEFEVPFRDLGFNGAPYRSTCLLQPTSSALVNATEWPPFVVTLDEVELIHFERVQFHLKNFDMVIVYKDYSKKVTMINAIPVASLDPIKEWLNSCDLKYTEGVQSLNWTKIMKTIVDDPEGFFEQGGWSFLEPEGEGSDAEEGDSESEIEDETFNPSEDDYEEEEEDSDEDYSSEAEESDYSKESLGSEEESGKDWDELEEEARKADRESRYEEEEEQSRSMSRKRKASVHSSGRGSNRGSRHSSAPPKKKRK
inactive: saracatinib -0.125 | sotrastaurin -0.209 | alvocidib -0.359 | Tubastatin A 0.374 | [1] 0.034 | rucaparib -0.104 | [2] 0.024 | encorafenib 0.113 | [3] -0.138 | [4] 0.106 | filanesib -0.026 | zotarolimus 0.104 | idasanutlin -0.057 | alisertib 0.12 | [5] -0.036 | gefitinib 0.062 | [6] -0.023 | lapatinib 0.035 | pictilisib 0.011
active: defactinib -0.476

TBC1D9B (UniProt Q66K14)
UniProt Q66K14, sequence (Q66K14 whole entry, looked up): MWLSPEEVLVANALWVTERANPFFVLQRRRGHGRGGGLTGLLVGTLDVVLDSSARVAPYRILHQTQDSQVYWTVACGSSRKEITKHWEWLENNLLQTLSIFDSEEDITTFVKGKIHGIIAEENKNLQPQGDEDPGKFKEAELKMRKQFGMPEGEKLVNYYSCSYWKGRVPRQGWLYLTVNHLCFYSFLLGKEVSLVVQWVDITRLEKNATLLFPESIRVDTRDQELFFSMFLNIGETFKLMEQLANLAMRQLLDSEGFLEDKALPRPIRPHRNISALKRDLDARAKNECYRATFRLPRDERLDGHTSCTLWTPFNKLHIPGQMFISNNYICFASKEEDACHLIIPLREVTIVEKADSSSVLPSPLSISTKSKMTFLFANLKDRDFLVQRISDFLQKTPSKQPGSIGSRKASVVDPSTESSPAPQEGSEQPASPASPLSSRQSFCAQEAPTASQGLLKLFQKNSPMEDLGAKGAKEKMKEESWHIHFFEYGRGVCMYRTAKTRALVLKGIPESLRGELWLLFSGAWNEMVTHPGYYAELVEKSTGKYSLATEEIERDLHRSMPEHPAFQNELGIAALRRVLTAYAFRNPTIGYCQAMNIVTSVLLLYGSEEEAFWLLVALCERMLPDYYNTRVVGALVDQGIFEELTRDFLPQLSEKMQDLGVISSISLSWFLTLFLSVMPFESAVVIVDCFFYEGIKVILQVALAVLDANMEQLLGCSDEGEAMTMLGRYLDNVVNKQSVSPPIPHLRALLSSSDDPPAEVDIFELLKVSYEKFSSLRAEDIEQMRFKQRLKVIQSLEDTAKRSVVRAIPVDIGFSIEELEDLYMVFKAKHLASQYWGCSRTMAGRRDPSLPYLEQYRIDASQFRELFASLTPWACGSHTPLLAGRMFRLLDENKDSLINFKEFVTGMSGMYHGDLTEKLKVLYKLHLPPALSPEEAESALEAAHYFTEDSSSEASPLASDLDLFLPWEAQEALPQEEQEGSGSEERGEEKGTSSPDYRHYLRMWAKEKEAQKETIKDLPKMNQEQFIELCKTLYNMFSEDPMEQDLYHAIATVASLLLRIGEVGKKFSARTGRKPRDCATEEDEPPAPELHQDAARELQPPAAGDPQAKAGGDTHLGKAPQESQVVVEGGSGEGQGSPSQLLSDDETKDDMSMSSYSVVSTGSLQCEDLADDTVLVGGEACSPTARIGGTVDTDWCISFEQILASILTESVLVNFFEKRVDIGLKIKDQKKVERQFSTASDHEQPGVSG
inactive: saracatinib -0.023 | sotrastaurin 0.077 | alvocidib -0.059 | Tubastatin A 0.063 | [1] -0.07 | defactinib -0.064 | rucaparib 0.009 | [2] -0.01 | encorafenib 0.065 | [3] 0.027 | [4] -0.037 | filanesib 0.151 | zotarolimus 0.042 | idasanutlin -0.003 | alisertib 0.03 | [5] -0.026 | gefitinib -0.072 | [6] 0.03 | lapatinib -0.031 | pictilisib 0.068

STK26 (UniProt Q9P289)
UniProt Q9P289, sequence (Q9P289 whole entry, looked up): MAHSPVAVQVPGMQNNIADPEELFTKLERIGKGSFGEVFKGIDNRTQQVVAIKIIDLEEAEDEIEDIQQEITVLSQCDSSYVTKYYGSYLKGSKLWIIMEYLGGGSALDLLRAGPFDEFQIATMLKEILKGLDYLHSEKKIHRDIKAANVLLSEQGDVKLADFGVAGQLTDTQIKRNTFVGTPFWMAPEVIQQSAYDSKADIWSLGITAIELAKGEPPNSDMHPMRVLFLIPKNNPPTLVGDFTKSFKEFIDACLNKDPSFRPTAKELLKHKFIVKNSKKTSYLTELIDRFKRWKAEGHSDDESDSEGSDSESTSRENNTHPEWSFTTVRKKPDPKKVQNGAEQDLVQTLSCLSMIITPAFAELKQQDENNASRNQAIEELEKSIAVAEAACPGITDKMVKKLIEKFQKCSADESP
inactive: saracatinib -0.027 | sotrastaurin 0.009 | alvocidib 0.018 | Tubastatin A -0.049 | [1] -0.057 | defactinib 0.067 | rucaparib -0.005 | [2] -0.001 | encorafenib 0.032 | [3] 0.054 | [4] 0.018 | filanesib -0.147 | zotarolimus -0.03 | idasanutlin 0.045 | alisertib -0.059 | [5] 0.069 | gefitinib -0.037 | [6] 0.009 | lapatinib 0.019 | pictilisib -0.105

TARS2 (UniProt Q9BW92)
UniProt Q9BW92, sequence (Q9BW92 whole entry, looked up): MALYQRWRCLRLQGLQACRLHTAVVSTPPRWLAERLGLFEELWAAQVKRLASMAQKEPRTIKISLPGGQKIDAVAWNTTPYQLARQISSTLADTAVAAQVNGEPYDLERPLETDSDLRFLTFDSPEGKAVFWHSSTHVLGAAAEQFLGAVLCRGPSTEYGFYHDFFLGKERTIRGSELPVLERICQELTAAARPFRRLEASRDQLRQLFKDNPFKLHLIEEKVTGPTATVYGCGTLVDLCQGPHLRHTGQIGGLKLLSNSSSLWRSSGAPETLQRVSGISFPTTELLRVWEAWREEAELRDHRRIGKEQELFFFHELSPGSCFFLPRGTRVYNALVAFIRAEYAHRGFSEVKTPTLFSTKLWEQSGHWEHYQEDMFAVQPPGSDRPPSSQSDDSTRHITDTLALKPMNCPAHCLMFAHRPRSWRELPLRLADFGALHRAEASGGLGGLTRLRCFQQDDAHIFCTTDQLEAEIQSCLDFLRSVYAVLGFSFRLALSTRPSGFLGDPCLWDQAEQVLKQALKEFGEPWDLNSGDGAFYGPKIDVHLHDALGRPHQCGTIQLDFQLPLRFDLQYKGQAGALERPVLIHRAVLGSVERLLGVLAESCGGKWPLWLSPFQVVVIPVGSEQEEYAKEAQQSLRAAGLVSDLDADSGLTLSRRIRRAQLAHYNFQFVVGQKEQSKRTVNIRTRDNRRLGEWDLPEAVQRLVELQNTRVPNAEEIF
inactive: saracatinib -0.004 | sotrastaurin -0.049 | alvocidib -0.041 | [1] 0.03 | defactinib -0.033 | rucaparib 0.009 | [2] -0.098 | encorafenib 0.015 | [3] 0.039 | filanesib -0.02 | zotarolimus -0.006 | idasanutlin -0.084 | alisertib -0.021 | [5] 0.044 | gefitinib -0.023 | [6] 0.041 | lapatinib -0.022 | pictilisib 0.004
active: Tubastatin A -0.357 | [4] -0.487

TFR2 (UniProt Q9UP52)
UniProt Q9UP52, sequence (Q9UP52 whole entry, looked up): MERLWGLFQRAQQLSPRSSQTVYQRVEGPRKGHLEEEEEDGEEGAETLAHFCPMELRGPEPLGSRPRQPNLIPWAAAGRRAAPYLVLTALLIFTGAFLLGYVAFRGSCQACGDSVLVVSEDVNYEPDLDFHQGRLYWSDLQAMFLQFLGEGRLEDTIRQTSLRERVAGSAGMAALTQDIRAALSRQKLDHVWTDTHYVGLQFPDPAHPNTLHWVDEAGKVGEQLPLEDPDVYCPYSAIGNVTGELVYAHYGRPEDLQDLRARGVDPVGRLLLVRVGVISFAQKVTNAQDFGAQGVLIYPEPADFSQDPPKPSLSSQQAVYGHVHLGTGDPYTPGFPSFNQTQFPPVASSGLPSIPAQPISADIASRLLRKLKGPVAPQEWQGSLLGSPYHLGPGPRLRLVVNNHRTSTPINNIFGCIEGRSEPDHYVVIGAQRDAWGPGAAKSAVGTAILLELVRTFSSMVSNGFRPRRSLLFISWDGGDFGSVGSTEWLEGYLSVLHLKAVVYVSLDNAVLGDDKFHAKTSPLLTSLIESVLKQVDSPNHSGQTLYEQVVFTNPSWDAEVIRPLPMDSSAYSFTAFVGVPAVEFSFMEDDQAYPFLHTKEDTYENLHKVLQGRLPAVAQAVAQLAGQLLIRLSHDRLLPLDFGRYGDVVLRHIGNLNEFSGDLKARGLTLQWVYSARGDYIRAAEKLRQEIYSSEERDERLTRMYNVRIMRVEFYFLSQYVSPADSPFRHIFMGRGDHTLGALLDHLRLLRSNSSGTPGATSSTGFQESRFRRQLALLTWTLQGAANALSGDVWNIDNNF
inactive: saracatinib 0.007 | sotrastaurin -0.031 | alvocidib 0.029 | Tubastatin A -0.053 | [1] 0.006 | defactinib 0.029 | rucaparib 0.029 | [2] -0.129 | encorafenib -0.015 | [3] 0.009 | [4] -0.066 | filanesib 0.011 | zotarolimus -0.06 | idasanutlin 0.035 | alisertib -0.04 | [5] 0.011 | gefitinib -0.035 | [6] 0.041 | lapatinib -0.011 | pictilisib 0.05

TFAM (UniProt Q00059)
UniProt Q00059, sequence (Q00059 whole entry, looked up): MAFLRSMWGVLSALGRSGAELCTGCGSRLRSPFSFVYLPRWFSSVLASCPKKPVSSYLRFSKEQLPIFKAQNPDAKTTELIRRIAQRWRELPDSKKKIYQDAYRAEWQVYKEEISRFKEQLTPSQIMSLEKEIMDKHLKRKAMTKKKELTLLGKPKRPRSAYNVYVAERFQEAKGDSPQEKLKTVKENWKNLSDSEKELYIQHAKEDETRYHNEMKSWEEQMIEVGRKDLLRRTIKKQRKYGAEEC
inactive: saracatinib -0.017 | sotrastaurin 0.052 | alvocidib 0.116 | Tubastatin A 0.052 | [1] -0.008 | defactinib 0.107 | rucaparib 0.042 | [2] -0.01 | encorafenib 0.039 | [3] 0.047 | [4] -0.035 | filanesib 0.048 | zotarolimus 0.01 | idasanutlin 0.046 | alisertib -0.1 | [5] 0.015 | gefitinib -0.026 | [6] -0.058 | lapatinib -0.012 | pictilisib -0.04

SLK isoform 2 (UniProt Q9H2G2)
active: pictilisib 0.212
inactive: saracatinib -0.015 | sotrastaurin -0.192 | alvocidib -0.031 | Tubastatin A 0.025 | [1] 0.079 | defactinib -0.089 | rucaparib 0.048 | [2] 0.02 | encorafenib 0.052 | [3] 0.012 | [4] 0.001 | filanesib 0.042 | zotarolimus -0.007 | idasanutlin -0.008 | alisertib -0.045 | [5] -0.103 | gefitinib 0.025 | [6] -0.079 | lapatinib -0.193

SLIRP (UniProt Q9GZT3)
inactive: saracatinib -0.068 | sotrastaurin -0.141 | alvocidib -0.143 | Tubastatin A 0.019 | [1] -0.045 | defactinib -0.005 | rucaparib 0.148 | [2] -0.185 | encorafenib -0.094 | [3] 0.096 | [4] 0.088 | zotarolimus -0.054 | idasanutlin 0.041 | alisertib -0.08 | gefitinib 0.041 | [6] 0.023 | lapatinib -0.042 | pictilisib -0.15
active: filanesib -0.429 | [5] -0.648
